The source made the active and inactive calls. The calls were made as follows: active = hit-call score of the fitted dose curve at least 0.9, where 1 is the maximum; inactive = score below 0.9.
read-out: urokinase plasminogen activator (uPA), PLAU (gene 5328); experiment: BSK_KF3CT_uPA: BioMAP Diversity Plus: KF3CT Assay for urokinase plasminogen activator (uPA) Biomarker Activity (AID 2283075); conditions: primary human keratinocytes with fibroblasts; actives raise or lower the signal
Experimental: BSK_KF3CT is a cell-based, multiplexed-readout assay that uses keratinocytes and foreskin fibroblasts, a human skin primary cell co-culture, with measurements taken at 24 hours after chemical dosing in a 96-well plate.BSK_KF3CTA is an assay component measured in the BSK_KF3CT assay. It measures uPA antibody related to regulation of gene expression using ELISA technology.Data from the assay component BSK_KF3CTA was analyzed into 1 assay endpoint. This assay endpoint, BSK_KF3CTA, was analyzed with bidirectional fitting relative to DMSO as the negative control and baseline of activity. Using a type of binding reporter, gain or loss-of-signal activity can be used to understand changes in the signaling as they relate to the gene PLAU. Furthermore, this assay endpoint can be referred to as a primary readout, because this assay has produced multiple assay endpoints where this one serves a signaling function. To generalize the intended target to other relatable targets, this assay endpoint is annotated to the protease intended target family, where the subfamily is serine protease.
The levels of cell surface (or secreted, indicated by the prefix "s") biomarker endpoints were measured by ELISA. Overt cytotoxicity to cells in confluent adherent cultures (all systems other than the BT system) was assessed by measuring total protein levels using sulforhodamine B (SRB) staining in parallel cultures at the time of biomarker measurements, indicated as SRB endpoints. For proliferation assays for adherent cell types, individual cell types are cultured at sub-confluence and relative cell numbers quantified by SRB staining at time points optimized for each system (48 h: 3C and CASM3C systems; 72 h: BT and HDF3CGF systems; 96 h: SAg system). SRB was performed by staining cells with 0.1% SRB after fixation with 10% TCA and reading wells at 560 nm.Viability and proliferation of PBMC (T cells) was quantified by Alamar Blue reduction for the SAg and BT systems. For PBMC viability (referred to as PBMC Cytotoxicity within the assay endpoint names), cells were plated (75,000/well in a 96-well plate) and then chemical samples added for 1 h before addition of activators, SEB and TSST-1 (20 ng/mL final concentration each). Cells were incubated for 90 h. Then, Alamar Blue (20 uL/well) (Invitrogen, Cat DAL1100) was added for 6 h, and the plates were read with a fluorescence microplate reader at 546/580 nm (excitation/emission). For PBMC proliferation, cells were plated and activated as above but incubated for only 16 h prior to addition of Alamar Blue. Plates were read after 6 h.

`CN(C)c1ccc(N=NS(=O)(=O)O)cc1` was tested. Which outcome did it give?
The outcome was “inactive”.

For `CCOc1cccc(-n2cc(C(=O)N3CCN(c4cc(C(=O)O)c5ccccc5c4)CC3)nc2-c2ccc(C)cc2)c1`, which AC50 is on record?
Its AC50 is 31.2 µM (active).

For `CCCCCCc1ccc(O)cc1O`, which AC50 is on record?
Its AC50 is 31.6 µM (active).

Which outcome does the source give for `NC(=O)NO` here?
Its outcome is “inactive”.

Which outcome does the source give for `CC[C@H]1CC[C@H](NCc2cc3c(cc2OC)[C@H]2C[C@H]2C(=O)N3C)[C@H](c2ccccc2)N1` here?
Its outcome is “inactive”.

With `Nc1ccc(Nc2ccccc2)cc1` as the compound, how does the outcome read?
The outcome was “inactive”.

For `O=C(NS(=O)(=O)/C=C/c1ccccc1)c1ccc(F)cc1Cl`, which outcome is on record?
The outcome was “inactive”.

How did the outcome turn out when `CC(=O)OC[C@H]1O[C@@](COC(C)=O)(O[C@H]2O[C@H](COC(C)=O)[C@@H](OC(C)=O)[C@H](OC(C)=O)[C@H]2OC(C)=O)[C@@H](OC(C)=O)[C@@H]1OC(C)=O` was run?
Its outcome is “inactive”.

How did the outcome turn out when `COc1ccc(/C=C/S(=O)(=O)NC(=O)c2ccc(C)cc2Cl)cc1` was run?
The outcome was “inactive”.

Which AC50 does the source give for `CCc1cc(SCc2sc(-c3ccc(C(F)(F)F)cc3)nc2CN2CCN(c3ccc(OC)cc3)CC2)ccc1OCC(=O)O` here?
The AC50 was 5.22 µM (active).

Which outcome does the source give for `CCCCCCCCCCCCCCCO` here?
The outcome was “inactive”.

Which outcome does the source give for `Cc1[nH]cnc1C[C@H]1CCc2c(C)c3ccccc3n2C1=O` here?
The outcome was “inactive”.

How did the outcome turn out when `Nc1nc2ncc(CNc3ccc(C(=O)N[C@@H](CCC(=O)O)C(=O)O)cc3)nc2c(=O)[nH]1` was run?
Its outcome is “inactive”.

For `CCC(C)(C)C(=O)O[C@H]1C[C@@H](C)C=C2C=C[C@H](C)[C@H](CC[C@@H]3C[C@@H](O)CC(=O)O3)[C@H]21`, which AC50 is on record?
Its AC50 is 31.2 µM (active).

With `CCCCCCCCO` as the compound, how does the outcome read?
Its outcome is “inactive”.

With `Cn1c(=O)cc(Oc2ccc(F)cc2F)c2cnc(NCC(C)(C)O)nc21` as the compound, how does the outcome read?
Its outcome is “inactive”.

`CC(=O)OCCC(C)C` was tested. Which outcome did it give?
The outcome was “inactive”.

With `CC(C)=CCC/C(C)=C/CO` as the compound, how does the outcome read?
Its outcome is “inactive”.

With `CC(C)CCCCCCOC(=O)c1ccc(C(=O)OCCCCCCC(C)C)c(C(=O)OCCCCCCC(C)C)c1` as the compound, how does the outcome read?
Its outcome is “inactive”.

`COc1ccc(-n2nc(C(F)F)cc2-c2ccc(S(C)=O)cc2)cc1` (stereo not given) was tested. Which outcome did it give?
Its outcome is “inactive”.

For `COCCOc1cc2cc(C(=O)NC3CCN(C(C)C)CC3)n(CC(=O)Nc3ccc(Cl)cn3)c2cn1`, which outcome is on record?
Its outcome is “inactive”.

With `O=C(O)c1cc(N=Nc2ccc(S(=O)(=O)Nc3ccccn3)cc2)ccc1O` as the compound, how does the outcome read?
Its outcome is “inactive”.

Which outcome does the source give for `O=C1CCCCCN1` here?
Its outcome is “inactive”.

For `C1=CCCC=CCCC=CCC1`, which outcome is on record?
The outcome was “inactive”.

`O=C(O)CCN(C1(C(=O)NO)CCCC1)S(=O)(=O)c1ccc(Oc2ccc(F)cc2)cc1` was tested. Which outcome did it give?
Its outcome is “inactive”.

Which outcome does the source give for `Fc1ccccc1[C@@H](F)COC1CCC(Nc2ncnc3[nH]ncc23)CC1` (stereo not given in full) here?
Its outcome is “inactive”.

How did the outcome turn out when `O=C1OC(=O)C2C3C=CC(C3)C12` (stereo not given) was run?
Its outcome is “inactive”.

`CCCCCCCCCCCCc1ccccc1` was tested. Which outcome did it give?
Its outcome is “inactive”.

`CC(C)=CCCC(C)CCO` (stereo not given) was tested. Which outcome did it give?
The outcome was “inactive”.

Which AC50 does the source give for `COc1cccc(-c2ccc(/C=C\CN3CCCCCC3)cc2Cl)c1` here?
Its AC50 is 33.5 µM (active).

How did the outcome turn out when `CC/C(=C\C(=N/O)C(N)=O)C(C)[N+](=O)[O-]` (stereo not given) was run?
The outcome was “inactive”.

Which outcome does the source give for `CCCCC(CC)COC(=O)c1ccc(C(=O)OCC(CC)CCCC)cc1` (stereo not given) here?
The outcome was “inactive”.

For `CCCC(=O)OCC`, which outcome is on record?
The outcome was “inactive”.

`COC(=O)c1ccccc1O` was tested. Which outcome did it give?
Its outcome is “inactive”.

With `CNCc1ccc(NC(=O)c2c[nH]c3c2C(=O)CCC3)cc1` as the compound, how does the outcome read?
Its outcome is “inactive”.

How did the AC50 turn out when `CC[C@H](C)C(=O)O[C@H]1C[C@@H](C)C=C2C=C[C@H](C)[C@H](CC[C@@H]3C[C@@H](O)CC(=O)O3)[C@H]21` was run?
The AC50 was 32.5 µM (active).

`Cn1cnc([N+](=O)[O-])c1Sc1ncnc2nc[nH]c12` was tested. Which outcome did it give?
Its outcome is “inactive”.

For `CC(C)c1cccc(C(C)C)c1N1C(=O)c2ccc(O)cc2C1=O`, which AC50 is on record?
Its AC50 is 36.7 µM (active).

For `C[C@](N)(Cc1ccc(O)c(O)c1)C(=O)O`, which outcome is on record?
The outcome was “inactive”.

How did the outcome turn out when `CC[C@H]1OC(=O)[C@H](C)[C@@H](O[C@H]2C[C@@](C)(OC)[C@@H](O)[C@H](C)O2)[C@H](C)[C@@H](O[C@@H]2O[C@H](C)C[C@H](N(C)C)[C@H]2O)[C@](C)(O)C[C@@H](C)C(=O)[C@H](C)[C@@H](O)[C@]1(C)O` was run?
The outcome was “inactive”.
